{
  "source": "paper PMC4336329",
  "about": "(PLoS ONE, 2015)",
  "note": "About 14,000 (4.5%) of roughly 310,000 compounds showed an effect of 50% or more. Effects have a minus sign here. What follows is part of a selection rich in strong results, with near analogues and random picks from the rest.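 Further: peak tail current of the secondary pulse compared with the same well before compound.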",
  "data": [
    {"biological_target": "human ether-à-go-go-related gene (hERG) potassium channel (human, UniProt Q12809)", "sequence (Q12809 whole entry, looked up)": "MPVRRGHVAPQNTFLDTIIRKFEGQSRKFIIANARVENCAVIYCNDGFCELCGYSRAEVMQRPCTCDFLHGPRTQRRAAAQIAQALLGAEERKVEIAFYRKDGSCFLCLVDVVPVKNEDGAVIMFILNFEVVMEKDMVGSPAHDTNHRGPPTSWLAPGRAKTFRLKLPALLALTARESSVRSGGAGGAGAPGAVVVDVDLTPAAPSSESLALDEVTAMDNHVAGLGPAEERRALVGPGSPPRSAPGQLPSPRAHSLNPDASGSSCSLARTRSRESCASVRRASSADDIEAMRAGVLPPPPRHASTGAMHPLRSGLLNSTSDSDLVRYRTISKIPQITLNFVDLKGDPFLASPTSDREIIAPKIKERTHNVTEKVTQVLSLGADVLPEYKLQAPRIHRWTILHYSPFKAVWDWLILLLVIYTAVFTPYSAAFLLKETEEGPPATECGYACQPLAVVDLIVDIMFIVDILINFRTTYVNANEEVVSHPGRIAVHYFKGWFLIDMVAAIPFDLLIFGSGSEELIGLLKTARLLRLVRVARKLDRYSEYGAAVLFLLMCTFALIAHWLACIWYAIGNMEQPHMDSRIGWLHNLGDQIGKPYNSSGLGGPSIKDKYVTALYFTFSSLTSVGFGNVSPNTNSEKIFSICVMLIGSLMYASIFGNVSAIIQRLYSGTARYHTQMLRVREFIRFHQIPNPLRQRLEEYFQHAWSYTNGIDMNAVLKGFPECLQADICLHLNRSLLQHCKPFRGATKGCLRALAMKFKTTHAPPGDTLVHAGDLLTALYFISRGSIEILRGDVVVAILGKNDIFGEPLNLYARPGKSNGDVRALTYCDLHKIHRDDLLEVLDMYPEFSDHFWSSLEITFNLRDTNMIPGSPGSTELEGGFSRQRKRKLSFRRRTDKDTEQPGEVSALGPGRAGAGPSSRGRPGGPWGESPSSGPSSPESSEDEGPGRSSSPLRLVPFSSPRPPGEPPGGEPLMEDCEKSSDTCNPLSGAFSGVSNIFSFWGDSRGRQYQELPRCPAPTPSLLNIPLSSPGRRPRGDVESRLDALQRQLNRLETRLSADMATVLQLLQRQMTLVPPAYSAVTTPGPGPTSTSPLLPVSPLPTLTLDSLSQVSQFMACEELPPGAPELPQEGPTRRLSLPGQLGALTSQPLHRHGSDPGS", "experiment": "primary screen, population patch clamp on CHO cells stably expressing hERG; higher = less effect of the substance", "units": {"hERG current change (%, negative = inhibition) at 10uM": "%"}, "values": [
      {"smiles": "COc1cc(CN2CCN(CCCc3ccccc3)CC2CCO)cc(OC)c1", "note": "(stereo not shown)", "hERG current change (%, negative = inhibition) at 10uM": -71.1},
      {"smiles": "NC(=O)c1cccnc1OCC(F)(F)F", "hERG current change (%, negative = inhibition) at 10uM": 2.21},
      {"smiles": "CCOC(=O)N1CCC(N2C(=O)c3ccccc3C2Nc2ccc(C)cc2)CC1", "note": "(stereo not shown)", "hERG current change (%, negative = inhibition) at 10uM": -32.8},
      {"smiles": "Cn1c(N)c(C(=O)CNC2CCCCC2)c(=O)n(C)c1=O", "hERG current change (%, negative = inhibition) at 10uM": 5.61},
      {"smiles": "COc1ccc(NC(=O)OCCN2CCN(Cc3ccccc3)CCC2=O)cc1", "hERG current change (%, negative = inhibition) at 10uM": -9.25},
      {"smiles": "CCOC(=O)N1CCN(S(=O)(=O)c2ccc(C(=O)N(CCCN(C)C)c3nc4cc(OC)ccc4s3)cc2)CC1.Cl", "hERG current change (%, negative = inhibition) at 10uM": -56.2},
      {"smiles": "CCCCN(CCCNC(=O)C1CCN(C(=O)c2cc3sccc3n2C)CC1)Cc1ccccc1", "hERG current change (%, negative = inhibition) at 10uM": -60.8},
      {"smiles": "COc1cccc(CCC(=O)N(C)C2CCCN(Cc3ccccc3F)C2)c1", "note": "(stereo not shown)", "hERG current change (%, negative = inhibition) at 10uM": -0.453},
      {"smiles": "O=C(Nc1cc(S(=O)(=O)N2CCOCC2)ccc1N1CCOCC1)c1ccc(S(=O)(=O)N2CCCCC2)cc1", "hERG current change (%, negative = inhibition) at 10uM": -1.72},
      {"smiles": "O=C(CN1CCCC1)Nc1ccc([N+](=O)[O-])cc1", "hERG current change (%, negative = inhibition) at 10uM": -22.6},
      {"smiles": "N=c1occ(C(=O)c2cc(F)ccc2O)cc1C(=O)NC1CCCCC1", "hERG current change (%, negative = inhibition) at 10uM": 0.995},
      {"smiles": "CC(C)CCn1nnnc1C(c1ccc(F)cc1)N1CCN(C(=O)c2ccco2)CC1", "note": "(stereo not shown)", "hERG current change (%, negative = inhibition) at 10uM": -38.1},
      {"smiles": "COc1ccc(CC(=O)N2CCc3ccccc3C2)cc1", "hERG current change (%, negative = inhibition) at 10uM": 3.67},
      {"smiles": "CCOC(=O)C1(Cc2cccc(F)c2)CCN(Cc2ccc(COC)o2)CC1", "hERG current change (%, negative = inhibition) at 10uM": -23.5},
      {"smiles": "COc1ccc(NC(=O)CN(C)C(=O)Cc2c(C)nc3ccccc3c2C)cc1", "hERG current change (%, negative = inhibition) at 10uM": -46.1},
      {"smiles": "CC(C)NC(=O)c1ccc(S(=O)(=O)N(C)C)cc1", "hERG current change (%, negative = inhibition) at 10uM": 0.0301},
      {"smiles": "O=C(c1cccn2c(=O)c3cc4ccccc4cc3nc12)N1CCN(c2ccccc2)CC1", "hERG current change (%, negative = inhibition) at 10uM": -7.73},
      {"smiles": "Cc1ccc(C(=O)c2c3ccc([N+](=O)[O-])cc3[n+]([O-])n2CCC(N)=O)cc1", "hERG current change (%, negative = inhibition) at 10uM": -32.6},
      {"smiles": "CCOC(=O)c1cnn(-c2sc(C(=O)OCC)c(C)c2C(=O)OCC)c1N", "hERG current change (%, negative = inhibition) at 10uM": 16.4},
      {"smiles": "CCCCCCOC(=O)C(C#N)c1nc2ccccc2nc1N1CCN(CC)CC1", "note": "(stereo not shown)", "hERG current change (%, negative = inhibition) at 10uM": -70.2},
      {"smiles": "CCOC(=O)C1=C(C)N(c2ccc(Cl)cc2)C(=O)NC1c1cccc([N+](=O)[O-])c1", "note": "(stereo not shown)", "hERG current change (%, negative = inhibition) at 10uM": -24.8},
      {"smiles": "CN1c2ccccc2-c2nc3ccccc3n2C1c1ccco1", "note": "(stereo not shown)", "hERG current change (%, negative = inhibition) at 10uM": -15.3},
      {"smiles": "Cc1cc(C)nc(SCC(=O)Nc2ccc(S(=O)(=O)N3CCCCC3)cc2)n1", "hERG current change (%, negative = inhibition) at 10uM": -61.3},
      {"smiles": "Cc1c(-c2ccccc2)cn2c1-c1ccc(C)n1CC2", "hERG current change (%, negative = inhibition) at 10uM": -0.42},
      {"smiles": "CCC(C)NC(=S)Nc1ccc(C(=O)OC)cc1", "note": "(stereo not shown)", "hERG current change (%, negative = inhibition) at 10uM": 15},
      {"smiles": "O=C(/C=C/c1ccccc1)Nc1ccc(CN2CCOCC2)cc1", "hERG current change (%, negative = inhibition) at 10uM": -62.5},
      {"smiles": "COc1cccc(-c2nnc(SCC(=O)OC(C)C)n2Cc2ccco2)c1", "hERG current change (%, negative = inhibition) at 10uM": -15.3},
      {"smiles": "O=C(CN1CCN(C(=O)c2ccco2)CC1)Nc1ccc(Cl)c(S(=O)(=O)N2CCOCC2)c1", "hERG current change (%, negative = inhibition) at 10uM": -25.6}
    ]}
  ]
}
